Laboratory results as given in PubChem BioAssay (EPA / NIEHS).
Results filed as inconclusive are left out. Calls of active or inactive are those of the source. How the source made its calls, unless noted: active means hit-call score of the fitted dose curve at least 0.9, where 1 is the maximum; inconclusive means response in the unintended direction; inactive means score below 0.9.

What was measured:
[1] = ATG_TAL_CIS: Attagene CIS-FACTORIAL HepG2 Assay for human TAL Basal Promoter (AID 2282966; active means hit-call score of the fitted dose curve at least 0.9, where 1 is the maximum; inactive means score below 0.9;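 further: background control endpoint measuring basal TAL promoter reporter mRNA not a specific factor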); details: HepG2 Attagene cis-factorial TAL promoter reporter; actives raise or lower the signal
Procedure, shortened: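 RT-PCR plus capillary electrophoresis quantifies reporter mRNA induction in transiently transfected HepG2 cells after 24 h chemical treatment. DMSO serves as negative control and baseline for bidirectional fitting.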

[2] = ATG_TGFb_CIS: Attagene CIS-FACTORIAL HepG2 Assay for human Transforming Growth Factor (TGF) (AID 2282967; active means hit-call score of the fitted dose curve at least 0.9, where 1 is the maximum; inactive means score below 0.9); details: HepG2 Attagene CIS TGFb reporter, mRNA transcription; actives raise or lower the signal
Procedure, shortened: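 HepG2 cells transiently transfected with cis-promoter-driven multiple reporter units measure endogenous TF activity; reporter mRNA quantified at 24 h by RT-PCR, FAM labeling, HpaI digestion and capillary electrophoresis. Bidirectional fit vs DMSO.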

[3] = ATG_VDRE_CIS: Attagene CIS-FACTORIAL HepG2 Assay for human Vitamin D Receptor Element (VDRE) (AID 2282968; active means hit-call score of the fitted dose curve at least 0.9, where 1 is the maximum; inactive means score below 0.9); details: HepG2 VDRE cis-reporter transcription, actives raise or lower the signal
Procedure, shortened: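 Reporter mRNA induction, quantified by capillary electrophoresis of fluorescently labelled RT-PCR products, was read 24 h after dosing HepG2 cells carrying transiently transfected cis-regulated reporter units; gain or loss relative to DMSO.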

[4] = target: Nuclear receptor subfamily 1 group I member 3 (Homo sapiens) (UniProt Q14994); assay: ATG_CAR_TRANS: Attagene TRANS-FACTORIAL HepG2 Assay for human Constitutive Androstane Receptor (CAR) (AID 2282969); details: HepG2 Attagene TRANS-FACTORIAL CAR reporter;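 further: activators raise reporter mRNA above DMSO so AC50 marks induction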
Nuclear receptor subfamily 1 group I member 3 (Homo sapiens), sequence (Q14994 whole entry, looked up, the tested form may be a part): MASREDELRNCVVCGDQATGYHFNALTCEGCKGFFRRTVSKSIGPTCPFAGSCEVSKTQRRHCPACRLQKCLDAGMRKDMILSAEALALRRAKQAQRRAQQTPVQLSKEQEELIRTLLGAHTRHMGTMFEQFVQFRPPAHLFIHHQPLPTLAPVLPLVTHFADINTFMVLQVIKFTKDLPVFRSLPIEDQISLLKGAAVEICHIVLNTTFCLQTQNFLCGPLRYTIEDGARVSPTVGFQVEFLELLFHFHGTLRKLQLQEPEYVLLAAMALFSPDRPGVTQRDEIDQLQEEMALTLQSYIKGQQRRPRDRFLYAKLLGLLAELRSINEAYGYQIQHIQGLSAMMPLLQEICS
Procedure, shortened: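 Readout is reporter mRNA induction, quantified by fluorescent primer extension and capillary electrophoresis after RT-PCR. Cells were HepG2 transiently carrying chimeric NR-Gal4 constructs with GAL4-UAS reporters, treated for 24 h; activity scored upward from DMSO.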

[5] = target: X-box-binding protein 1 (Homo sapiens) (UniProt P17861); assay: ATG_Xbp1_CIS: Attagene CIS-FACTORIAL HepG2 Assay for human X-box Binding Protein 1 (XBP1) (AID 2282972; active means hit-call score of the fitted dose curve at least 0.9, where 1 is the maximum; inactive means score below 0.9); details: HepG2 XBP1 cis-element reporter, Attagene multiplex; actives raise or lower the signal
X-box-binding protein 1 (Homo sapiens), sequence (P17861 whole entry, looked up): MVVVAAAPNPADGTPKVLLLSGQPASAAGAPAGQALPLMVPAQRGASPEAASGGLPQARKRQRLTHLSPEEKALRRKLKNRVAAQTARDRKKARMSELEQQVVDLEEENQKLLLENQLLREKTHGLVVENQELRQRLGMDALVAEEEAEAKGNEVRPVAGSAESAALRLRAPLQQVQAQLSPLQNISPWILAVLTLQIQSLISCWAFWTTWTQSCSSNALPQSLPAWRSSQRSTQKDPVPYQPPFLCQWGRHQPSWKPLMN
Procedure, shortened: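 HepG2 cells transiently transfected with cis-regulated multiple reporter transcription units; endogenous transcription factor activity measured 24 hours after chemical dosing. Reporter mRNA quantified by RT-PCR, 6-FAM primer extension, HpaI digestion and capillary electrophoresis; bidirectional fitting versus DMSO.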

[6] = ATG_M_19_TRANS: Attagene TRANS-FACTORIAL HepG2 Assay for M19 Transcription Factor (Internal Marker) (AID 2282974); details: HepG2 Attagene TRANS-FACTORIAL M19 internal marker reporter
Procedure, shortened: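 HepG2 transiently transfected with GAL4-UAS multiplex reporter constructs, exposed 24 h; reporter RNA quantified by RT-PCR, 6-FAM labeling, HpaI digestion and capillary electrophoresis; internal background marker fitted upward versus DMSO.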

[7] = ATG_GAL4_TRANS: Attagene TRANS-FACTORIAL HepG2 Assay for GAL4 (Internal Marker) (AID 2282976); details: HepG2 Attagene TRANS GAL4 internal marker reporter
Procedure, shortened: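 In transfected human HepG2 liver cells dosed 24 h, GAL4 reporter mRNA serves as a baseline marker. Detection by RT-PCR with fluorescent capillary electrophoresis, activity fitted upward relative to DMSO.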

[8] = target: Glucocorticoid receptor (Homo sapiens) (UniProt P04150); assay: ATG_GR_TRANS: Attagene TRANS-FACTORIAL HepG2 Assay for human Glucocorticoid Receptor (GR) (AID 2282978); details: HepG2 Attagene TRANS GR reporter, mRNA transcription;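 further: activators score as hits since higher reporter transcript over DMSO is fitted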
Glucocorticoid receptor (Homo sapiens), sequence (P04150 whole entry, looked up, the tested form may be a part): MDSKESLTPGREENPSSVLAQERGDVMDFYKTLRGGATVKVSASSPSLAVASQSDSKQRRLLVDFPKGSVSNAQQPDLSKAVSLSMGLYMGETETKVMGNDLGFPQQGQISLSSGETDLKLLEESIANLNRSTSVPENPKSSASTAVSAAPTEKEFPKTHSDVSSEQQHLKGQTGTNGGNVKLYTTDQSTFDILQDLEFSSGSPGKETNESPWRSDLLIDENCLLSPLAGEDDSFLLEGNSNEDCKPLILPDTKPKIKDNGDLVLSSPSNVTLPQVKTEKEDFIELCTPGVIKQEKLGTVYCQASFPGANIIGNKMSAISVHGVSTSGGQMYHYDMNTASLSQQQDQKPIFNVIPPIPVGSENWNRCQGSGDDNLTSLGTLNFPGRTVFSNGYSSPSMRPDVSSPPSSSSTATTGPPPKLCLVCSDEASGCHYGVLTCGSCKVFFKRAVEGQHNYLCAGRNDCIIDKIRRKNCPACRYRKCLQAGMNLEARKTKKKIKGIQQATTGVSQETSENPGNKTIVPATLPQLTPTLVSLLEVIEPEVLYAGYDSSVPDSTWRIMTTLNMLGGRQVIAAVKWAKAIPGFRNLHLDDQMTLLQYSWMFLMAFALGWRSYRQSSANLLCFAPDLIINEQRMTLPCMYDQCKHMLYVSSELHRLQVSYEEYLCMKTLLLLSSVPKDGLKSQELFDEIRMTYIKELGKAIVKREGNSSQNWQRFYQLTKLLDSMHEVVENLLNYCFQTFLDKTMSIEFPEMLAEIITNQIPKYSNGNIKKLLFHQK
Procedure, shortened: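 HepG2 cells transiently transfected with GAL4-UAS reporter units and exogenous GR-Gal4 chimera, dosed 24 h. Reporter mRNA by RT-PCR, FAM labeling, HpaI digest and capillary electrophoresis; gain-of-signal fit versus DMSO.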

[9] = target: Oxysterols receptor LXR-alpha (Homo sapiens) (UniProt Q13133); assay: ATG_LXRa_TRANS: Attagene TRANS-FACTORIAL HepG2 Assay for human Liver X Receptor alpha (LXRa) (AID 2282980); details: HepG2 Attagene TRANS reporter, LXRa transactivation
Oxysterols receptor LXR-alpha (Homo sapiens), sequence (Q13133 whole entry, looked up, the tested form may be a part): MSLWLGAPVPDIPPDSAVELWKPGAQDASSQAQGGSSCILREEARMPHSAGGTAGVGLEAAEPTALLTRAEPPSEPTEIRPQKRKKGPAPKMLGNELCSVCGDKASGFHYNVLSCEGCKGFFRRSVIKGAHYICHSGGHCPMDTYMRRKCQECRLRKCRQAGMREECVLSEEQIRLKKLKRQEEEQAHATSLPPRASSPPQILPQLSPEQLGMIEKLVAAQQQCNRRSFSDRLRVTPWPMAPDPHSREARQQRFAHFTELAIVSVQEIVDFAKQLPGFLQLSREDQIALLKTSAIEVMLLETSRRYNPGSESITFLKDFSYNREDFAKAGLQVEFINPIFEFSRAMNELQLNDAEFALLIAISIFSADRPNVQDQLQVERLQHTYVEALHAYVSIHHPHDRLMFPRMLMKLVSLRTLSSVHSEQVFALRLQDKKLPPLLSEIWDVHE
Procedure, shortened: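 Chemical-induced reporter mRNA measured by RT-PCR with fluorescent labelling and capillary electrophoresis after 24 h dosing of transiently transfected HepG2 cells expressing exogenous NR-Gal4 chimeras; increases scored against DMSO baseline.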

[10] = target: Oxysterols receptor LXR-beta (Homo sapiens) (UniProt P55055); assay: ATG_LXRb_TRANS: Attagene TRANS-FACTORIAL HepG2 Assay for human Liver X Receptor beta (LXRb) (AID 2282981); details: HepG2 Attagene TRANS GAL4-LXRb reporter, mRNA
Oxysterols receptor LXR-beta (Homo sapiens), sequence (P55055 whole entry, looked up, the tested form may be a part): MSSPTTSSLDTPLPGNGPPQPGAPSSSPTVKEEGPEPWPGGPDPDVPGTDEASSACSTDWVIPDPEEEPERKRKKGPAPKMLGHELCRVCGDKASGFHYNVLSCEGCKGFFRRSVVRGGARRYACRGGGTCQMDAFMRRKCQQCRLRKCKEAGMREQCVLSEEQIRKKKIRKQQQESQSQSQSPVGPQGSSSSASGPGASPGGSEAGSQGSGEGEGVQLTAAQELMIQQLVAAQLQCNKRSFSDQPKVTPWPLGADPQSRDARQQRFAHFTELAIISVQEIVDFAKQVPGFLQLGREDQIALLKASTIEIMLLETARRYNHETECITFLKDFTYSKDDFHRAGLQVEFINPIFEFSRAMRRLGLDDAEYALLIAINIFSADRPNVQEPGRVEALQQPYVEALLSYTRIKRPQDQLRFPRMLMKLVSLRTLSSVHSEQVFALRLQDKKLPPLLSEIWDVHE
Procedure, shortened: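 Transient transfection HepG2 (multiplexed RTUs, GAL4-UAS); NR-Gal4 chimera; 24 h exposure; RNA → RT-PCR → 6-FAM primer extension → HpaI → CE; increase vs DMSO.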

[11] = ATG_M_32_TRANS: Attagene TRANS-FACTORIAL HepG2 Assay for M32 Transcription Factor (Internal Marker) (AID 2282984); details: HepG2 Attagene TRANS M32 internal marker reporter;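 further: transcript level of a background control reporter unit measured by RT-PCR and capillary electrophoresis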
Procedure, shortened: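 Measures reporter mRNA induction in human HepG2 liver cells after 24 h chemical treatment. Transcripts from transiently transfected GAL4-UAS reporter units are amplified, fluorescently labelled and sized by capillary electrophoresis; gain of signal relative to DMSO.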

[12] = target: Nuclear receptor subfamily 4 group A member 2 (Homo sapiens) (UniProt P43354); assay: ATG_NURR1_TRANS: Attagene TRANS-FACTORIAL HepG2 Assay for human Nuclear Receptor Related Protein 1 (NURR1) (AID 2282985); details: HepG2 Attagene TRANS reporter, mRNA readout
Nuclear receptor subfamily 4 group A member 2 (Homo sapiens), sequence (P43354 whole entry, looked up, the tested form may be a part): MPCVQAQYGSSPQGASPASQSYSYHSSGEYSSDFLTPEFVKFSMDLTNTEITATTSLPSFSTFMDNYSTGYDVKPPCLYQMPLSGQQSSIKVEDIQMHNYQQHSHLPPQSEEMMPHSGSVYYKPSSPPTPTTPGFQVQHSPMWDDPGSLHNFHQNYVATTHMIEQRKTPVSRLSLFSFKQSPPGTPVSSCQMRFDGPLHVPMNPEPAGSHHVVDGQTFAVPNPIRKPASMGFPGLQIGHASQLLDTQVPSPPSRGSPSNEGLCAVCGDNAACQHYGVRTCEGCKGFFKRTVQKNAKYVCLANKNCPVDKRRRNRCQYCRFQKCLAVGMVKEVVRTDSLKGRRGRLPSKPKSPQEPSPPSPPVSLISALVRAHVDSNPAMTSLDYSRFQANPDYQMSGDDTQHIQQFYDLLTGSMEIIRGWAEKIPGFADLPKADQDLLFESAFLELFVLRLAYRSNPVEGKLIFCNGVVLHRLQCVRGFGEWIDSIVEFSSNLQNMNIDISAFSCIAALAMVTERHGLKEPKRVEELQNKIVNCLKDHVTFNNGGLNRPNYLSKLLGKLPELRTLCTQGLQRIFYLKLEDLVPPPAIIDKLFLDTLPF
Procedure, shortened: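 Transient transfection of HepG2, human liver cells, with multiple GAL4-UAS reporter transcription units. Cells dosed 24 h, RNA isolated, reverse-transcribed, PCR-amplified, FAM-labelled, HpaI-digested, sized by capillary electrophoresis. DMSO served as negative control.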

[13] = target: Transcriptional activator Myb (Homo sapiens) (UniProt P10242); assay: ATG_Myb_CIS: Attagene CIS-FACTORIAL HepG2 Assay for human Myeloblastosis (Myb) Proto-Oncogene Transcription Factor (AID 2282986; active means hit-call score of the fitted dose curve at least 0.9, where 1 is the maximum; inactive means score below 0.9); details: HepG2 Attagene CIS-FACTORIAL Myb reporter transcription; actives raise or lower the signal
Transcriptional activator Myb (Homo sapiens), sequence (P10242 whole entry, looked up): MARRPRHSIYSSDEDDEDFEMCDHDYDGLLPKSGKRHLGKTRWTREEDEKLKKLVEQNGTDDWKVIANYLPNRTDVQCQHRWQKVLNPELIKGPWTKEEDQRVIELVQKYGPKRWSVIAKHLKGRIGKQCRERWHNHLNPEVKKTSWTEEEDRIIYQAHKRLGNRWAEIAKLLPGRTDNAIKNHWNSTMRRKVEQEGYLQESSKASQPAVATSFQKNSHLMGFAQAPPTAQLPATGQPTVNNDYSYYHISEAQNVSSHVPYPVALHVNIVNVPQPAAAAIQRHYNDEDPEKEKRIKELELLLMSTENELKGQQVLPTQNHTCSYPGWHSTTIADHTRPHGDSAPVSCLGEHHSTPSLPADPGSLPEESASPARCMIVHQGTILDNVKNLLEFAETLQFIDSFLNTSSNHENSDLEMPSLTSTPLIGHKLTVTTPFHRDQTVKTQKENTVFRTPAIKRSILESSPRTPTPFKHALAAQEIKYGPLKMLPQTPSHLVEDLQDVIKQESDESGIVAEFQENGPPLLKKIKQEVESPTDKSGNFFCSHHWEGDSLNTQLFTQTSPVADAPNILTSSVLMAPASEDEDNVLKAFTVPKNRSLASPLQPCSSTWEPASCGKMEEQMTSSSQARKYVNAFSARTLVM
Procedure, shortened: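 Transiently transfected HepG2 cells carrying a multiplexed cis-promoter reporter set report endogenous Myb activity after 24 h compound exposure. Reporter mRNA is read by RT-PCR with capillary electrophoresis of fluorescent products, fitted bidirectionally against DMSO.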

[14] = target: Bile acid receptor (Homo sapiens) (UniProt Q96RI1); assay: ATG_FXR_TRANS: Attagene TRANS-FACTORIAL HepG2 Assay for Farnesoid X Receptor (FXR) (AID 2282979); details: HepG2 Attagene TRANS FXR-GAL4 reporter transcription;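 further: hits raise reporter mRNA above DMSO so AC50 marks FXR activation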
Procedure, shortened: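 Reporter transcripts from transfected HepG2 cells were measured 24 h after dosing, using RT-PCR with capillary electrophoresis of 6-FAM-labelled fragments. The read-out reflects activity of exogenous FXR-Gal4 chimera on GAL4-UAS units, with induction relative to DMSO.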

[15] = target: Hepatocyte nuclear factor 4-alpha (Homo sapiens) (UniProt P41235); assay: ATG_HNF4a_TRANS: Attagene TRANS-FACTORIAL HepG2 Assay for human Hepatocyte Nuclear Factor 4 alpha (HNF4a) (AID 2282982); details: HepG2 HNF4a transactivation reporter, mRNA readout
Hepatocyte nuclear factor 4-alpha (Homo sapiens), sequence (P41235 whole entry, looked up, the tested form may be a part): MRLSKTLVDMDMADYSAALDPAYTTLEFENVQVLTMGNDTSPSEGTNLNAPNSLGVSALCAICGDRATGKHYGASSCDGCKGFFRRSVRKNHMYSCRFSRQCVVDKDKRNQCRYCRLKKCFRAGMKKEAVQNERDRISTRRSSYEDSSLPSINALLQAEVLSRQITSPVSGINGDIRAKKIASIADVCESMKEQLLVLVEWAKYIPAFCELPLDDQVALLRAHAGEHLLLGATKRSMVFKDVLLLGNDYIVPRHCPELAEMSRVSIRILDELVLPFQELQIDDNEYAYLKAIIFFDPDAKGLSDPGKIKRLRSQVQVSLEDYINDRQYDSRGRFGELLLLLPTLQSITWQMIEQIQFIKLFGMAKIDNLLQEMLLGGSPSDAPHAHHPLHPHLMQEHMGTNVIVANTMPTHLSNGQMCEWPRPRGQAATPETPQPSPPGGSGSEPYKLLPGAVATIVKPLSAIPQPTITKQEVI
Procedure, shortened: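 Readout is fluorescent reporter-transcript fragments resolved by capillary electrophoresis after RT-PCR from HepG2 cells dosed for 24 h. Cells carried transfected GAL4-UAS reporter constructs measuring exogenous NR-GAL4 chimera activity; DMSO served as baseline.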

[16] = target: Nuclear respiratory factor 1 (Homo sapiens) (UniProt Q16656); assay: ATG_NRF1_CIS: Attagene CIS-FACTORIAL HepG2 Assay for human Nuclear Respiratory Factor 1 (NRF1) Orphan Gene (AID 2282987; active means hit-call score of the fitted dose curve at least 0.9, where 1 is the maximum; inactive means score below 0.9); details: HepG2 NRF1 cis-element reporter, Attagene multiplex; actives raise or lower the signal
Nuclear respiratory factor 1 (Homo sapiens), sequence (Q16656 whole entry, looked up): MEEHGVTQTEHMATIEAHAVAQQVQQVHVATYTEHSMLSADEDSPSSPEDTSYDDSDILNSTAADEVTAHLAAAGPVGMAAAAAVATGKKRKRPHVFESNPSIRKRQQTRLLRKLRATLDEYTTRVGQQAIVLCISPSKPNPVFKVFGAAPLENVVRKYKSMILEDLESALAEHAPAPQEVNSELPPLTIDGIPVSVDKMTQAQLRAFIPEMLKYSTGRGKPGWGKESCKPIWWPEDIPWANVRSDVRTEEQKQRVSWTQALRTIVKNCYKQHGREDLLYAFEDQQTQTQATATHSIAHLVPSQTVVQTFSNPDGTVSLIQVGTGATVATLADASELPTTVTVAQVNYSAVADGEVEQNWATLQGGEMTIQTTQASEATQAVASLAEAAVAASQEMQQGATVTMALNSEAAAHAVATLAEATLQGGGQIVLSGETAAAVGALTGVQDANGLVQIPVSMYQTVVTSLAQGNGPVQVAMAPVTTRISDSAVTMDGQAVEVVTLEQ
Procedure, shortened: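 HepG2 cells transiently transfected with multiple cis-regulated reporter units, exposed 24 h. Reporter mRNAs measured by RT-PCR, fluorescent labelling, HpaI digestion and capillary electrophoresis; bidirectional fitting against DMSO.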

[17] = ATG_M_06_TRANS: Attagene TRANS-FACTORIAL HepG2 Assay for M06 Transcription Factor (Internal Marker) (AID 2282983); details: HepG2 Attagene TRANS M06 internal marker reporter;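 further: reporter transcript level by RT-PCR then capillary electrophoresis fluorescence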
Procedure, shortened: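 Cells: HepG2, transient multi-reporter transfection. Exposure: 24 h. Detection: RT-PCR, 6-FAM labelling, HpaI digestion (2 h, 37 °C), capillary electrophoresis. Baseline: DMSO.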

[18] = target: Steroid hormone receptor ERR1 (Homo sapiens) (UniProt P11474); assay: ATG_ERRa_TRANS: Attagene TRANS-FACTORIAL HepG2 Assay for human Estrogen-Related Receptor alpha (ERRa) (AID 2282971); details: HepG2 Attagene TRANS reporter, ERRa transactivation
Procedure, shortened: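 Reporter transcripts from ERRa-Gal4 chimera activity measured in transiently transfected human HepG2 cells 24 hours after dosing, using RT-PCR with 6-FAM primer extension, HpaI digestion and capillary electrophoresis; DMSO is baseline.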

[19] = target: Estrogen-related receptor gamma (Homo sapiens) (UniProt P62508); assay: ATG_ERRg_TRANS: Attagene TRANS-FACTORIAL HepG2 Assay for human Estrogen-Related Receptor gamma (ERRg) (AID 2282977); details: HepG2 Attagene TRANS reporter, ERRg transactivation;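 further: hits increase reporter signal over DMSO so potencies reflect activators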
Estrogen-related receptor gamma (Homo sapiens), sequence (P62508 whole entry, looked up, the tested form may be a part): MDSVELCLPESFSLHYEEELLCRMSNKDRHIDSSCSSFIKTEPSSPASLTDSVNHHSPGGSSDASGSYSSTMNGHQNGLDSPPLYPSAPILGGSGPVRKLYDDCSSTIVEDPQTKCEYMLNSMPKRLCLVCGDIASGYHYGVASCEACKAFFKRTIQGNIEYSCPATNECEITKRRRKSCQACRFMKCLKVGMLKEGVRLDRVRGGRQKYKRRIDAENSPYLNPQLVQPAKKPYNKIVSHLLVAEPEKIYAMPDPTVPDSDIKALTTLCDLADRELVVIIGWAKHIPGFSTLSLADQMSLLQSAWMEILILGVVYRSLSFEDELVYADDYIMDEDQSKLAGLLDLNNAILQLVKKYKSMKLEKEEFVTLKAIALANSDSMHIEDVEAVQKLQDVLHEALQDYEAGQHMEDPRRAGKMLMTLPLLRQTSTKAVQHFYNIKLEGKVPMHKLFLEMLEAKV
Procedure, shortened: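 HepG2 cells transiently transfected with multiplexed GAL4-UAS reporter units driven by chimeric NR-Gal4 proteins; 24 h exposure. Reporter mRNA quantified by RT-PCR, fluorescent labelling, HpaI digestion and capillary electrophoresis; gain of signal vs DMSO.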

Measured: AC50

Cc1c(Cl)c(=O)oc2cc(O)ccc12
active: [3] 149 µM | [9] 20.9 µM
not listed: [14] | [15] | [16] | [17] | [18] | [19]
inactive: all other assays above

CC1CCC(C(C)(C)O)CC1 (stereo not drawn)
not listed: [8] | [13] | [17] | [18] | [19]
inactive: all other assays above

CO[Si](CCCn1c(=O)n(CCC[Si](OC)(OC)OC)c(=O)n(CCC[Si](OC)(OC)OC)c1=O)(OC)OC
not listed: [8] | [9] | [10] | [12] | [14] | [16] | [18] | [19]
inactive: all other assays above

COCCOCCOCCOCCOCCO
not listed: [7] | [9] | [13] | [14] | [16]
inactive: all other assays above

CCCCC(CC)COC(=O)/C=C\C(=O)OCC(CC)CCCC (stereo not drawn)
not listed: [9] | [10] | [14] | [15] | [17] | [18]
inactive: all other assays above

CCCCCCCCCCC(CO)CCCCCCCC (stereo not drawn)
inactive: [1] | [2] | [3] | [4] | [5] | [6] | [11] | [12] | [13] | [16]

CN(C)c1ccc(O)c2c1C[C@H]1C[C@H]3[C@H](N(C)C)C(=O)C(C(N)=O)=C(O)[C@@]3(O)C(=O)C1=C2O
not listed: [9] | [11] | [14] | [15] | [17] | [18] | [19]
inactive: all other assays above

CCc1ccc(C=O)cc1
not listed: [7] | [8] | [14]
inactive: all other assays above

O=S(=O)(O)c1cccc2c(S(=O)(=O)O)cccc12
not listed: [8] | [10] | [11] | [12] | [14] | [15] | [18] | [19]
inactive: all other assays above

CC(=O)OCc1ccc2c(c1)OCO2
not listed: [6] | [10] | [15] | [18] | [19]
inactive: all other assays above
